Screening data as filed in PubChem.
Only a selection was taken, and hits are over-represented in it overall.
Tg IFNy HTS: T. gondii growth inhibition under IFN-gamma; Toxoplasma gondii growth in IFN-gamma-treated host cells; hits give low values; activity change, negative = inhibition, % (concentration not given with the values); actives 3.8% (n = 69,000); AID 1259416; in the data active = activity change below about -70%, passing the limit was not always enough;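 also: host cells are HeLa cells infected with Toxoplasma gondii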
A number is an active result; 0 = inactive; ! = a repeat was not active.

SMILES	Tg IFNy HTS
Cn1nc(-c2ccccc2)cc1NC(=O)C1CCCCC1	0
Cc1ccc(C(=O)Nc2ccc(Oc3cc4cnn(C)c4cc3-c3cn[nH]c3)c(F)c2)c(=O)n1-c1ccc(F)cc1	-74
Cn1nc(-c2ccccc2)cc1NC(=O)Cn1cnc(Cl)c1Cl	0
CCOc1ccc(C(=O)Nc2ccc3c(c2)CCC(=O)N3CC(C)C)cc1	-82
CCS(=O)(=O)N1CCc2c(cnc(-c3cccnc3)c2C(=O)O)C1	0
O=C1CCC2(CCC(NC(=O)c3cscn3)CC2)N1 (stereo not drawn)	0
COc1cccc(CC(=O)Nc2ccc(-c3nc(Cn4cccn4)c(C)o3)cc2)c1	0
CSc1nncc(-c2ccc(Cl)cc2)n1	0
COc1ccc(-c2nc(CNS(=O)(=O)c3ccc(F)cc3)c(C)o2)cc1	0
Cc1cc(C)cc(C(=O)NCCc2csc(-c3ccc(F)cc3)n2)c1	-81.7
CCN(CCCNC(=O)C1=C(C)C(=O)OC12CCN(S(=O)(=O)CC)CC2)Cc1ccccc1	0
COCC1CN(C(=O)c2cc(C)on2)Cc2c1cnn2CC1CC1 (stereo not drawn)	0
O=C(c1cncc(-c2ccnc3[nH]ccc23)n1)N1CCCCC1	0
O=c1c2ccccc2oc2ccccc12	0
CC(C)(NC(=O)c1cccs1)C(=O)N1CCC1c1ccc(F)cc1 (stereo not drawn)	0
CN1C(=O)C2(NCCc3c2[nH]c2ccc(Cl)cc32)c2cc(Br)ccc21 (stereo not drawn)	0
CC1(C)CC(=O)c2cc(-c3ccccc3)n(CC(=O)O)c2C1	0
COc1cccc(NC(=O)Nc2ccc(-c3nc(-c4cccc(Br)c4)co3)cc2)c1	0
O=C(Cc1c[nH]c2ccccc12)NC1CCCN(c2cc(-c3ccncc3)[nH]n2)C1 (stereo not drawn)	0
CC(=O)Nc1cccc(-c2cc(C(F)(F)F)cc3[nH]cnc23)c1	-77
Cc1cc(C)cc(NC(=O)N2CCC3(CC2)CC(=O)c2ccccc2O3)c1	0
Cc1nc(CN2CC3CC(C(=O)NC(C)C)C(C2)O3)cs1 (stereo not drawn)	0
Cc1ccc(CN2CCC3(CC2)N=C(c2cccc(F)c2)C(=O)N3)c(C)c1	0
CN(C)S(=O)(=O)c1ccc2c(c1)cc(C(=O)NC1CCCCCC1)n2Cc1ccncc1	0
CCOCC(=O)N1CCC2(CCC(=O)N2CCN2CCCC2)CC1	-89
SMILES	Tg IFNy HTS
Fc1cccc(CNc2nc(-c3nnc(-c4ccc(Cl)cc4)o3)nc3ccccc23)c1	0
CC(=O)N1CCC2(CC1)OC(=O)C(C)=C2C(=O)NCCN1CCCCCC1	0
CCCCOc1ccc(S(=O)(=O)N(Cc2ccccc2)Cc2ccccc2)cc1	0
Cc1cccc(-c2nnc(-c3nc(NCCc4ccco4)c4ccccc4n3)o2)c1	-100
CC(C)NC(=O)c1ccc2ncnc(N3CCCCC3)c2c1	0
Clc1ccccc1CSc1nc(NC2CCCCC2)c2ccccc2n1	0
COc1ccccc1C1(O)CCN(CCCn2c3ccccc3c3ccccc32)CC1	-77!
Cc1nc(C)c(C(=O)c2ccccc2)cc1C(=O)c1ccccc1	0
CC(C)(C)c1cc(C(F)(F)F)nc(SCCCNC(=O)CCc2ccccc2)n1	-74
Cc1nc(C(C)C)sc1C(=O)N1CCCn2nc(C(=O)O)cc2C1	0
C[C@@H]1CN([C@@H](C)CO)C(=O)c2cccc(NC(=O)c3nc4ccccc4s3)c2O[C@@H]1CN(C)C(=O)Nc1ccc2c(c1)OCO2	0
O=C(c1ccc2cccnc2n1)N1CC[C@@H](c2ccc3c(c2)OCO3)[C@H](O)C1	0
O=c1cc(N2CCOCC2)nc2c3ccccc3ccn12	0
Cn1c2ccccc2c2ccc(CN3CCn4c(CO)nnc4C3)cc21	0
CC(=O)NCc1cnc(C2CCCN2CC(=O)Nc2nccs2)cc1C(F)(F)F (stereo not drawn)	0
Cc1nnc(Sc2nc(Nc3ccc(C)c(C)c3)nc(Nc3ccc(C)c(C)c3)n2)s1	0
COc1ccc(CN2CC3(C2)[C@H](c2ccccc2)[C@@H](CO)N3CC2CCCC2)cc1	0
CCN1Cc2ccccc2CC1C(=O)N(C)Cc1n[nH]c2c1CCC2 (stereo not drawn)	0
CNc1cc(C(=O)N2CCCC2c2nc(-c3ccccc3)no2)ccn1 (stereo not drawn)	0
COc1cccc(CNC(=O)C2CC3(CO2)CN(C(=O)N(C)C)c2ccccc23)c1 (stereo not drawn)	0
O=C(NC1CCCC1)c1nc2c(o1)CN(CCO)C2	0
Cc1nc2c(c(NC3CCN(S(=O)(=O)c4ccccc4)CC3)n1)CNC2	0
COC(=O)c1cc2c(=O)n3cc(C)ccc3nc2n(CCCn2ccnc2)c1=N	0
COc1ccc(-c2nc(CSc3nc4c(c(=O)[nH]3)CN(Cc3ccccc3)CC4)c(C)o2)cc1	-77
C[C@@H]1CN([C@@H](C)CO)C(=O)c2cc(/C=C/c3ccccc3)cnc2O[C@@H]1CN(C)S(=O)(=O)c1ccccc1F	0
SMILES	Tg IFNy HTS
CC(=O)Nc1ccc(Cl)c(C(=O)N2CCS(=O)(=O)CC2)c1	0
CC(C)CCN1C[C@H]2[C@H](C(=O)Nc3ccccc3)CCS(=O)(=O)[C@H]2C1	-94
O=C(c1ccc(-c2cccs2)s1)N1CCN(c2ncccc2C(F)(F)F)CC1	0
CC1CN(CC(=O)NCc2ccc3c(c2)OCO3)Cc2cc(Cl)ccc2O1 (stereo not drawn)	0
Cc1ccccc1CNC1=NCCNC12CCN(S(=O)(=O)c1cccs1)CC2	0
CCS(=O)(=O)N1CCC2(CC(=O)N(c3ccc4c(c3)OCO4)C2)C1 (stereo not drawn)	0
COC(=O)c1c(NCCc2ccc(Cl)cc2)c2cc(F)ccc2[nH]c1=O	-94
Cc1nc(CC2CCCN(S(=O)(=O)c3cn(C)cn3)C2)cc(Nc2ncc(C)s2)n1 (stereo not drawn)	-97
C[C@@H]1CN([C@@H](C)CO)C(=O)c2cccc(NS(C)(=O)=O)c2O[C@H]1CN(C)Cc1ccc(-c2ccccc2)cc1	0
OCc1cc(-c2ccc(Cn3ccnc3)cn2)ccc1F	0
CC1=C(C(=O)Nc2ccc(Cl)c(Cl)c2)C2(CCN(Cc3ccccc3)CC2)OC1=O	-93
C=CCC(=O)N(CC=C)Cc1cccc(OC)c1	0
Cc1ccc(C)c(OCc2cc(C(=O)NCC3CCS(=O)(=O)C3)no2)c1 (stereo not drawn)	0
CCOc1ccccc1-c1ccccc1NC(=O)c1cc(-c2ccc(F)cc2)no1	0
O=c1ccc2cc(S(=O)(=O)NCCN3CCOCC3)ccc2[nH]1	0
Cc1nc2sccn2c(=O)c1CCN1CCC(=C(c2ccc(F)cc2)c2ccc(F)cc2)CC1	-77.1!
COc1ccccc1CNC(=O)c1cc2cc(S(=O)(=O)N(C)C)ccc2n1Cc1ccncc1	0
COc1cc2c(cc1OC)-c1nnc(C)n1C(C)(C)C2	0
CC1COC2(CCCN(C(=O)c3ccc4nc[nH]c4c3)C2)C1 (stereo not drawn)	0
COc1cc(C)c(C(c2ccc(N(C)C)cc2)c2ccc(N(C)C)cc2)cc1C	-97
O=c1ccc2cc(S(=O)(=O)N3CCN(C(c4ccccc4)c4ccccc4)CC3)ccc2[nH]1	0
COC(C)(C)CC(C)NCc1noc(C2CCCC2)n1 (stereo not drawn)	0
C=Cc1cccc(CN2CCCC(CNC(=O)C3(N)CCC3)C2)c1 (stereo not drawn)	0
Cc1cc(C)n(C2CCN(Cc3ccc(C#CC(C)(C)O)s3)C2)n1 (stereo not drawn)	0
CCc1ccc2oc(=O)cc(CN3CCN(Cc4nc(-c5ccc(C)cc5)oc4C)CC3)c2c1	0
SMILES	Tg IFNy HTS
COC(C)c1cccc(-c2ncnc3ccsc23)c1 (stereo not drawn)	0
Cn1nccc1-c1cc(C(=O)Nc2nc(-c3ccccn3)cs2)c2ccccc2n1	-101
COc1ccc(S(=O)(=O)NCCc2sc(-c3ccc(OC)c(OC)c3)nc2C)cc1C	0
CC(=O)Nc1ccc2c(c1)CCC(=O)N2CC(C)C	0
COc1ccc(CCN2C[C@]34CN(c5ncc(C)cn5)C[C@@H](C[C@H]3S2(=O)=O)O4)cc1	0
CNC(=O)COC1COC2(CCN(C(=O)c3ccn(C)n3)CC2)C1 (stereo not drawn)	0
